Screening data (PubChem BioAssay)
HCV inh: qHTS Assay for Inhibitors of Hepatitis C Virus (HCV); Huh7.5.1 HCVcc-Cre infection, luciferase reporter, 44 h; Potency, µM (series often up to 41.8 µM), inactives show top-dose activity change, negative = inhibition, most hits filed as inhibitors; 340,000 compounds, 3.4% hits; further: potency means the concentration at half of the fitted maximal effect; on the % scale 0 is the no-effect control and ±100 the full control effect
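1,000 cells/well; 4 h culture; + compound; + HCVcc-Cre (~0.5 moi); 44 h; luciferase substrate, RT 15 min; read 15 sec.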
Pf growth 96h: Primary qHTS for delayed death inhibitors of the malarial parasite plastid, 96 hour incubation; P. falciparum luciferase reporter growth, 96 h; 320,000 compounds, 6.9% hits; Potency, µM (highest dose often 28.7 µM), for inactives: at the top dose activity change, negative = inhibition, hits mostly inhibitors; further: potency means the concentration at half of the fitted maximal effect; on the % scale 0 is the no-effect control and ±100 the full control effect
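Infected RBCs, 2% Hct / 0.05% parasitemia final; luciferase-reporter P. falciparum; cpd 96 h, 37 C, 5% CO2; luciferase detection reagent; luminescence.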
Cycloheximide cs: Cycloheximide Counterscreen for Small Molecule Inhibitors of Shiga Toxin; max response, %; 300,000 compounds, 12% hits; AID 2314, 2010; cell reporter, cycloheximide protein synthesis inhibition counterscreen; in the data active means max response mostly above about 13%, no sharp cut-off; inactive means mostly below about 14%; further: read at 38.3 µM for the half of the compounds with a filed dose; 0% is about no effect
Pf growth 48h: Primary qHTS for delayed death inhibitors of the malarial parasite plastid, 48 hour incubation. P. falciparum luciferase growth in erythrocytes, 48 h. Potency, µM (highest dose often 28.7 µM), without a hit: top-dose activity change, negative = inhibition, hits mostly inhibitors. 310,000 compounds, 5.9% hits; further: potency means the concentration at half of the fitted maximal effect; on the % scale 0 is the no-effect control and ±100 the full control effect
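In quantitative HTS format, infected erythrocytes bearing luciferase-reporter parasites were treated for a single generation at 37 C. Luminescence after adding detection reagent served as the growth measure.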
HCMV inh: qHTS Assay for inhibitors of the human cytomegalovirus (HCMV). HFF cells, HCMV-luciferase reporter, 72 h; hits give low values. activity change, negative = inhibition, % at 57.5 µM. 410,000 compounds, 4.5% hits. AID 1259415, 2018; in the data active means activity change below about -60%; inconclusive means no clear call, values can overlap the other calls; inactive means above about -39%; further: on the % scale 0 is the no-effect control and ±100 the full control effect
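Screen run at 2 compound doses on HFFs infected with reporter HCMV, MOI 1 PFU/cell. Luciferase activity from cell lysates at 72 h post infection gave inhibition relative to buffer-only and Salinomycin wells.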
Shiga inhibitor: A qHTS for Small Molecule Inhibitors of Shiga Toxin; Vero cells, Shiga toxin protein synthesis inhibition reporter; inhibition, % at 38.7 µM; 290,000 compounds, 9.2% hits; AID 2315, 2010; in the data active means inhibition mostly above about 28%, no sharp cut-off; inactive means mostly below about 43%; further: 0% is about no effect
* = called active by the depositor; u = inconclusive; x = no result given. Only some compounds are listed: those with a hit (about 21% of all), similar ones and a draw of the others. Unless noted, the call rests on the fitted dose curve; in most records, active means well fitted inhibition curve with a large enough effect; inconclusive means small, poorly fitted or top-dose-only effect, or another doubt; inactive means no such curve, though single readings can be large or run the other way.

SMILES | HCV inh | Pf growth 96h | Cycloheximide cs | Pf growth 48h | HCMV inh | Shiga inhibitor
COC(=O)Cc1ccc(NC(=S)N2CCN(c3cccc(O)c3)CC2)cc1 | u | 113% | -2 | u | -64* | -3
CCN1CCc2c(sc(NC(=S)NC(=O)c3ccco3)c2C(N)=O)C1 | 11% | 31% | 14* | -9% | 27 | 16
COc1ccc(-n2nc(C)cc2N)cc1 | 8% | -57% | -1 | 42% | -27 | 10
COc1ccc(C2CC(=O)c3cc(-c4nc(-c5ccc(Cl)cc5)c(C)s4)c(=O)[nH]c3C2)cc1 (centres undefined) | x | x | x | x | 9 | x
Cc1nc(-c2ccc3c(c2)CCC(=O)N3)cs1 | 0% | 123% | 29* | 119% | 143 | 65*
CSc1ncccc1C(=O)N1CCN(S(=O)(=O)c2ccc(F)cc2)CC1 | 4% | u | -2 | 5% | 7 | -5
COc1ccc(CNC(=O)CCCc2ccccc2)cc1 | 32% | u | 4 | 0% | -13 | 11
CCCc1ccc(C(C)NC(=S)NC2CCCCC2)cc1 (centres undefined) | u | 33% | -3 | 13µM* | -73* | -3
Cc1c2cnn(CC(=O)NCC(C)c3ccccc3)c(=O)c2c(C)n1Cc1cccc(Cl)c1 (centres undefined) | x | x | x | x | -3 | x
COc1ccc(C(=O)NCCn2cc(SCC(=O)Nc3cc(C)on3)c3ccccc32)cc1OC | u | -22% | -3 | -26% | 39 | -23
Cn1c(=O)c2cc(NC(=O)Cc3cccc4ccccc34)ccc2n1-c1ccccc1 | x | x | x | x | -4 | x
O=C(NCc1ccccn1)Nc1ccccc1Cl | 9% | -2% | 25* | 35% | 55 | 32*
[S-]C(=Nc1ccc(Cl)cc1)N[n+]1ccccc1 | 9% | -9% | 30* | 15% | -21 | 37*
CCN(CC)CCN(C)C(=O)c1[nH]c(C(F)(F)F)nc1-c1ccccc1 | x | x | x | x | -99* | x
CC(C)(C)OC(=O)C[C@@H]1C/C=C\C[C@H](CC(=O)N(CCO)Cc2ccccc2)C(=O)N[C@H](Cc2ccccc2)COC1=O | -25% | x | x | x | 20 | x
O=C(COc1ccccc1)N1CCc2ccccc21 | -7% | 4% | 31* | 91% | 47 | 76*
COC(=O)c1sccc1NC(=O)Cc1ccc(OC)c(OC)c1 | -27% | u | 14 | 11% | -18 | 7
CCn1c(N2CCN(Cc3ccc([N+](=O)[O-])cc3)CC2)nc2ccccc21 | -9% | 13µM* | -3 | u | -6 | 2
CC1CCN(CC(=O)c2ccc3c(c2)OCCO3)CC1 | 3% | 284% | 9 | 298% | -61* | 21
COC(=O)c1ccccc1C(=O)N1CCCC(CNC(=O)c2ccc(F)cc2)C1 (centres undefined) | 11% | 13% | 12* | -8% | 15 | 4
CCc1ccccc1NC(=O)c1onc(C)c1Cl | 1% | -9% | 4 | x | 66 | 12
O=[N+]([O-])c1ccc(C2CN=C(Nc3ccccc3)S2)cc1 (centres undefined) | u | 0% | 57* | 59% | -38 | 77*
S=C(NCCCc1ccccc1)NC1CCCCC1 | u | -1% | 47* | u | u | 71*
COc1ccc(C(=O)NCCNC(=O)c2ccccn2)cc1 | 21% | 66% | -2 | -6% | -9 | 7
O=C(Nc1ccc(F)cc1)c1cncs1 | 38% | -3% | -2 | 37% | 22 | -9
SMILES | HCV inh | Pf growth 96h | Cycloheximide cs | Pf growth 48h | HCMV inh | Shiga inhibitor
O=C(C[n+]1cccc2ccccc21)c1ccccc1 | 6% | 13µM* | 6 | u | 91 | 26
CCOC(=O)C1=C(CC)Nc2ccccc2N=C1NC(=O)Nc1ccc(Cl)c(Cl)c1 | u | 2.6µM* | 12 | x | -98* | 20
N[C@H](COP(=O)(O)O)C(=O)O | x | -19% | x | u | x | x
O=C(c1ccc2nc[nH]c2c1)N1CCN(c2cccc(Cl)c2)CC1 | 16% | 5.9µM* | -2 | 13µM* | -35 | -15
COc1ccc(CC(=O)NCc2ccc3c(c2)CCN3C(C)=O)cc1 | x | x | x | x | 111 | x
CCOc1cccc(CC(=O)N2CCc3c([nH]c4ccccc34)C2c2ccccc2)c1OCC (centres undefined) | x | x | x | x | 9 | x
O=c1cc(Nc2cccc(Br)c2)[nH]c(=O)[nH]1 | 12% | 12µM* | -2 | -18% | -25 | -4
O=S(=O)(Nc1ccc(Cl)cc1)c1cccc(S(=O)(=O)c2ccc(Cl)c(Cl)c2)c1 | x | x | x | x | 10 | x
COc1ccccc1N1CCN(C(=O)c2cc(-c3ccccc3O)on2)CC1 | 2% | -3% | 1 | u | 5 | 2
O=C(Nc1nc2ccccc2s1)c1ccc([N+](=O)[O-])o1 | u | u | 33* | -11% | u | 48*
Nc1cc(=O)[nH]c(SCc2nnnn2-c2ccc(Cl)cc2)n1 | -6% | 0.21µM* | 2 | 12% | -9 | -1
Cc1ccc(C(=O)N2CCN(C)CC2)cc1S(=O)(=O)N1CCCCCC1 | 1% | 2.3µM* | 6 | -28% | 12 | -21
CCC(C)C(NC(N)=O)C(=O)Nc1ccc(S(=O)(=O)Nc2ccc(OC)cc2)cc1 (centres undefined) | -17% | -4% | -14 | 7% | -102* | -1
Cc1nc2ccsc2c(=O)n1-c1cccc(Cl)c1 | -12% | x | x | x | 17 | x
CC1CC(=O)c2c(cc3c(-c4c(O)cc(O)c5c(O)c6c(cc45)OC(C)CC6=O)c(O)cc(O)c3c2O)O1 (centres undefined) | 4.5µM* | 6% | 2 | 0.41µM* | x | -20
Cc1cc(C)n(-c2nc(C)nc(NCc3ccccc3)n2)n1 | -5% | 47% | 4 | 0% | -19 | 39
COC(=O)c1c(NC(=O)CSc2ncnc3c2cnn3-c2ccccc2Cl)sc2c1CCCC2 | u | u | -2 | u | -85* | 11
CC(=O)Nc1c(C)ccc(S(N)(=O)=O)c1C | 23% | 38% | -2 | 8% | 12 | -10
Cc1cccc(N/N=C/c2ccc(O)c(O)c2O)c1 | 14% | 8% | 0 | u | u | 12
O=[N+]([O-])c1cc(Cl)cc(C2=NCCN2)c1 | 8.9µM* | u | 1 | x | 20 | -12
CC(OC(=O)c1ccc(Br)o1)C(=O)Nc1ccc2c(c1)OCCO2 (centres undefined) | -10% | 3% | x | -11% | -6 | x
COc1ccc(C(O)P(=O)(OCCC(C)C)c2ccc(N(C)C)cc2)cc1OC (centres undefined) | 22% | u | -3 | -14% | 11 | -5
